Reference: PubChem BioAssay (NCI)
The panel holds about 79,000 compounds, 15% with a hit somewhere; the sample as a whole holds those more often. Calls of active or inactive are those of the source. Cut-off read from the data, not from the text of the source: active = growth inhibition above about 70%; inactive = the rest.

What was measured:
[1] = NCI Yeast Anticancer Drug Screen. Data for the rad52 strain (AID 147);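 note: 0% = growth of vehicle-treated control cultures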; details: S. cerevisiae rad52 mutant growth inhibition, hits give high values
Summary of the method: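 The repair-mutant yeast strain was incubated with compounds, then growth was read and inhibition derived relative to vehicle.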

[2] = NCI Yeast Anticancer Drug Screen. Data for the wt1 strain (AID 149);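 note: 0% = growth of vehicle-treated wt1 cultures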; details: S. cerevisiae wt1 strain (SPY 50644) growth inhibition, hits give high values
Summary of the method: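 Vehicle-normalised growth inhibition; strain wt1; compound exposure.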

[3] = NCI Yeast Anticancer Drug Screen. Data for the rad50EPP+ strain (AID 151);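 note: 0% = growth of vehicle-treated control cultures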; details: S. cerevisiae rad50 mutant strain, hits give high values
Summary of the method: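 Vehicle-normalised growth inhibition; rad50EPP+ yeast strain, altered in DNA damage repair, compound-treated.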

[4] = NCI Yeast Anticancer Drug Screen. Data for the mgt1 strain (AID 153); details: S. cerevisiae mgt1 mutant growth inhibition, hits give high values
Summary of the method: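 Vehicle-normalized growth inhibition is determined in mgt1 yeast, a strain selected for a defined alteration in DNA repair or cell cycle control.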

[5] = NCI Yeast Anticancer Drug Screen. Data for the rad50 strain (AID 155);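 note: 0% = growth of vehicle-only cultures of the same strain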; details: S. cerevisiae rad50 strain growth inhibition, hits give high values
Summary of the method: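 A DNA repair-deficient yeast mutant serves as the test organism; compound-induced growth inhibition is calculated against vehicle-treated cells.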

[6] = NCI Yeast Anticancer Drug Screen. Data for the mec2-1 strain (AID 157); details: S. cerevisiae mec2-1 strain, hits give high values
Summary of the method: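 Mutant yeast (mec2-1) grown with compound; growth inhibition relative to vehicle control reported.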

[7] = NCI Yeast Anticancer Drug Screen. Data for the rad14 strain (AID 159);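 note: 0% = growth of vehicle-treated control cultures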; details: S. cerevisiae rad14 strain growth inhibition, hits give high values
Summary of the method: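 Vehicle-treated cultures served as the baseline for growth inhibition of a DNA repair-mutant yeast strain exposed to each compound.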

[8] = NCI Yeast Anticancer Drug Screen. Data for the sgs1 mgt1 strain (AID 161);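 note: 0% = growth of cultures given vehicle only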; details: S. cerevisiae sgs1 mgt1 strain, hits give high values
Summary of the method: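 Percent growth inhibition was derived by comparing compound-exposed mutant yeast with vehicle-exposed cultures. The strain carries alterations in DNA damage repair.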

[9] = NCI Yeast Anticancer Drug Screen. Data for the CLN2oe strain (AID 163);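 note: 0% = growth of vehicle-only control cultures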; details: S. cerevisiae CLN2oe strain, hits give high values
Summary of the method: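 Compounds are applied to yeast harbouring a defined cell-cycle control change; reduced growth compared with vehicle-treated controls gives the value.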

[10] = NCI Yeast Anticancer Drug Screen. Data for the cln2 rad14 strain (AID 165);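 note: 0% = growth equal to vehicle treated cultures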; details: S. cerevisiae cln2 rad14 strain, hits give high values
Summary of the method: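 Readout is yeast growth inhibition versus vehicle-treated controls, using a strain with cln2 and rad14 alterations exposed to compound.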

[11] = NCI Yeast Anticancer Drug Screen. Data for the bub3 strain (AID 167); details: S. cerevisiae bub3 mutant strain, hits give high values
Summary of the method: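 Inhibition values come from growth of compound-treated mutant yeast normalised to vehicle-treated controls.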

[12] = NCI Yeast Anticancer Drug Screen. Data for the mlh1 strain (AID 171);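 note: 0% = growth of vehicle-treated control cultures of the same strain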; details: S. cerevisiae mlh1 strain growth inhibition, hits give high values
Summary of the method: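 Measured: yeast growth. Reference: vehicle-treated controls. Organism: strain with a defined alteration affecting DNA damage repair or cell cycle control, treated with compound.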

[13] = NCI Yeast Anticancer Drug Screen. Data for the sgs1 strain (AID 173);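 note: 0% = growth of vehicle-only control cultures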; details: S. cerevisiae sgs1 mutant, hits give high values
Summary of the method: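 Each compound was added to cultures of the altered yeast strain. Growth was recorded, and inhibition was derived by comparison with vehicle controls.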

[14] = NCI Yeast Anticancer Drug Screen. Data for the mlh1 rad18 strain (AID 175); details: S. cerevisiae mlh1 rad18 strain growth inhibition, hits give high values
Summary of the method: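 Genetically defined yeast (DNA repair-deficient) exposed to compounds; growth inhibition determined relative to vehicle.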

[15] = NCI Yeast Anticancer Drug Screen. Data for the rad18 strain (AID 177); details: S. cerevisiae rad18 mutant growth inhibition, hits give high values
Summary of the method: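 Vehicle-treated cultures served as the baseline for scoring compound-induced growth inhibition in DNA-repair-mutant yeast.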

[16] = at 5.0 µM (retest, dose inferred, filed as 0.5)
[17] = at 50.0 µM (retest, dose inferred, filed as 5.0)

Measured: growth inhibition

Oc1ccc(C2(c3ccc(O)cc3)CCCC2)cc1
active: [1]; at 33.0 µM 98% | [1]; at 100.0 µM 98% | [2]; at 33.0 µM 98% | [2]; at 100.0 µM 98% | [4]; at 33.0 µM 97% | [4]; at 100.0 µM 98% | [5]; at 33.0 µM 98% | [5]; [17] 99% | [5]; at 50.0 µM 90.5% | [5]; at 100.0 µM 98% | [6]; at 33.0 µM 98% | [6]; [17] 99% | [6]; at 50.0 µM 93.2% | [6]; at 100.0 µM 98% | [7]; at 33.0 µM 98% | [7]; at 100.0 µM 98% | [8]; at 50.0 µM 92.1% | [9]; at 33.0 µM 99% | [9]; at 100.0 µM 98% | [10]; [17] 99% | [10]; at 50.0 µM 89.5% | [11]; at 33.0 µM 98% | [11]; [17] 98% | [11]; at 50.0 µM 92.1% | [11]; at 100.0 µM 98% | [12]; at 33.0 µM 98% | [12]; at 100.0 µM 98% | [13]; at 33.0 µM 98% | [13]; at 100.0 µM 98% | [14]; [17] 99% | [14]; at 50.0 µM 90% | [15]; at 33.0 µM 98% | [15]; at 100.0 µM 98%
inactive: [1]; at 1.2 µM -31% | [1]; at 3.7 µM -23% | [1]; at 11.0 µM 15% | [2]; at 1.2 µM -41% | [2]; at 3.7 µM -21% | [2]; at 11.0 µM 10% | [3]; at 1.2 µM -40% | [3]; at 3.7 µM -50% | [3]; at 11.0 µM -44% | [3]; at 33.0 µM -50% | [3]; at 100.0 µM -4% | [4]; at 1.2 µM -23% | [4]; at 3.7 µM -6% | [4]; at 11.0 µM 37% | [5]; at 1.2 µM 3% | [5]; at 3.7 µM 4% | [5]; [16] 16% | [5]; at 11.0 µM 34% | [6]; at 1.2 µM -26% | [6]; at 3.7 µM -16% | [6]; [16] 8% | [6]; at 11.0 µM 32% | [7]; at 1.2 µM 1% | [7]; at 3.7 µM -16% | [7]; at 11.0 µM 29% | [8]; [16] 9% | [8]; [17] 53% | [9]; at 1.2 µM -12% | [9]; at 3.7 µM 16% | [9]; at 11.0 µM 48% | [10]; [16] 44% | [11]; at 1.2 µM -24% | [11]; at 3.7 µM -22% | [11]; [16] 16% | [11]; at 11.0 µM 27% | [12]; at 1.2 µM -33% | [12]; at 3.7 µM -26% | [12]; at 11.0 µM 46% | [13]; at 1.2 µM -20% | [13]; at 3.7 µM -17% | [13]; at 11.0 µM 11% | [14]; [16] 35% | [15]; at 1.2 µM -11% | [15]; at 3.7 µM 7% | [15]; at 11.0 µM 60%
